Screens: PubChem BioAssay, PCMD
This is a sample that favours compounds with a hit; in the whole collection about 0.58% have one here.
CatL block: inhibitors of human cathepsin L. P07711. purified cathepsin L, fluorogenic substrate, fluorescence. AID 460. inhibition, %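 (tested at 10 µM)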. actives 0.17% (n = 58,000); in the data active = inhibition above about 45%
Cathepsin G inh: inhibitors of human cathepsin G; purified enzyme, AMC-tetrapeptide fluorescence, pooled mixtures; AID 581; P08311; actives 0.2% (n = 62,000); inhibition, % at 5 µM (by protocol);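 active = inhibition above 20% in each of the two mixture wells holding the compound; inactive = inhibition of 20% or less in either well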
Target sequence (P08311 21-244 limits assumed): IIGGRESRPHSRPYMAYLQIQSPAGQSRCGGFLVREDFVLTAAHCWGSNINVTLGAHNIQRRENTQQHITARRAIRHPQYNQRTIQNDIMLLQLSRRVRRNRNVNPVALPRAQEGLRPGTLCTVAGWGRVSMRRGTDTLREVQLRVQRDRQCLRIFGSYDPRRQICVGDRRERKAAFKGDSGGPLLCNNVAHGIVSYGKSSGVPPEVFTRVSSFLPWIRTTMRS
C1s inh: human complement C1s inhibition; P09871; purified C1s, fluorogenic AMC substrate, pooled mixtures; mean inhibition % of two 10-compound mixtures (hits give high values), % at 5 µM (by protocol); actives 0.16% (n = 62,000); AID 538;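 active = inhibition above 20% in each of the two 10-compound mixture wells holding the compound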
CatS inh: human cathepsin S inhibition; actives 0.06% (n = 62,000); P25774; AID 501; inhibition, %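 (tested at 5 µM per compound within 10-compound mixtures)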; recombinant cathepsin S, AMC dipeptide fluorescence, pooled mixtures; in the data active = inhibition above about 32%, passing the limit was not always enough
Target sequence (P25774 115-331 limits assumed): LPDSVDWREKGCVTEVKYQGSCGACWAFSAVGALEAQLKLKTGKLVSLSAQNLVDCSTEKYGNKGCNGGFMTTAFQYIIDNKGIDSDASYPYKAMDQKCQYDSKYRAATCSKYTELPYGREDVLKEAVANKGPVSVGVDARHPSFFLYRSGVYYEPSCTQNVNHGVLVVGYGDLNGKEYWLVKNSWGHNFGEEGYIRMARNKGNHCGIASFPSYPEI
CatB block: inhibitors of human cathepsin B; P07858; purified cathepsin B, fluorogenic substrate, fluorescence; inhibition, %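 (tested at 10 µM)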; actives 0.1% (n = 63,000); AID 453; in the data active = inhibition above about 21%
CatB mix inh: human cathepsin B inhibition by mixtures. Purified cathepsin B, AMC dipeptide fluorescence, compound mixtures. inhibition, %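 (ten-compound pools at 5 µM per compound and 50 µM total)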. actives 0.06% (n = 62,000). AID 488; in the data active = inhibition above about 22%, passing the limit was not always enough
Numbers stand for hits; - = inactive; . = no result shown.

SMILES	CatL block	Cathepsin G inh	C1s inh	CatS inh	CatB block	CatB mix inh
O=C(NCCN1CCOCC1)c1ccc(-c2ccccc2)cc1	-	-	-	-	-	-
CC(C)(C)OC(=O)N[C@@H](Cc1ccccc1)c1nnc(S(=O)(=O)Cc2ccccc2)o1	-	83	-	-	-	-
CCn1c(C)nc2cc(C(=O)n3cc(C(=O)c4cc(F)ccc4O)cn3)ccc21	-	-	25	-	-	-
Cn1nccc1C(=O)Nn1cnnc1	-	-	-	-	-	-
Cc1cc(Nc2nc3c(c(=O)n(C)c(=O)n3C)n2C)n(-c2ccccc2)n1	-	-	-	-	-	-
COc1ccc(OC)c(C2/C(=C(\O)c3c(C)nc4ccccn34)C(=O)C(=O)N2CCCN(C)C)c1 (stereo not given)	-	-	-	-	-	-
O=c1[nH]c(CN2CCc3ccccc3C2)nc2ccccc12	-	48	-	-	-	-
COc1cccc(C(=O)Oc2cc(N)n(S(=O)(=O)c3ccc(C)cc3)n2)c1OC	-	-	-	-	-	-
Cc1cc(NS(=O)(=O)c2ccc(NC(=O)COc3ccccc3C(C)C)cc2)no1	-	-	25	-	-	-
CCN(CC)c1ccc(/C=N/n2c(=S)[nH]nc(C)c2=O)cc1	104	-	-	-	-	-
Cc1nn(-c2ccccc2)c(OC(=O)c2cccs2)c1S(=O)(=O)c1ccccc1	-	-	-	-	-	-
CC1(C)COCN1S(=O)(=O)c1ccc(C(=O)Nc2nnc(-c3ccc(Cl)s3)o2)cc1	-	-	23	-	-	-
CC(NC(=O)OCc1ccccc1)C(=O)N1CC(O)CC1C(=O)O (stereo not given)	-	-	-	-	-	-
Nc1nonc1C(=O)OCC(=O)N1CCOCC1	-	-	-	-	31	-
CCCCC(SCC(=O)Nc1ccccc1)C(=O)O (stereo not given)	-	-	-	-	-	-
O=C(NCCCn1ccnc1)C1c2ccccc2Oc2ccccc21	-	-	-	-	-	-
Cc1nn(C)c(C)c1NC(=O)c1ccnn1C	-	-	21	-	-	-
COc1ccc(C(=O)n2ccc(C)n2)cc1Br	.	21	-	-	-	-
COC(=O)c1ccc2c(c1)NC(=O)C(N1CCCCC1)S2 (stereo not given)	-	-	-	-	-	-
Nc1nonc1-c1noc(CCCOc2ccc(Cl)cc2Cl)n1	-	-	-	-	-	-
Clc1ccc(C2CC(c3cccs3)n3ncnc3N2)c(Cl)c1 (stereo not given)	-	-	-	-	-	-
Cc1ccc(NC(=O)CCn2nc(C)cc2C)c(C)c1	-	-	-	-	-	-
CCC(C)[C@@H](NC(=O)OC(C)(C)C)c1nnc(S(=O)(=O)Cc2cccc(C)c2)o1 (stereo not given in full)	76	-	-	-	34	23
CCc1nc(SCC(=O)N2CCCc3ccccc32)c2c(=O)n(C)c(=O)n(C)c2n1	.	-	-	-	-	-
CCCCNC(=O)CSc1cc(=O)n(C)c2ccccc12	-	-	-	-	-	-
SMILES	CatL block	Cathepsin G inh	C1s inh	CatS inh	CatB block	CatB mix inh
O=C(c1ccc2c(c1)OCO2)n1nnc2ccccc21	-	89	86	-	-	-
CN1CCN(S(=O)(=O)c2ccc(Br)s2)CC1	97	-	-	-	-	-
Nc1nc(C(=O)N2CCOCC2)nn1C(=O)c1ccc(Cl)cc1	.	40	32	-	-	-
Nc1cc(OC(=O)c2cccs2)nn1S(=O)(=O)c1ccccc1	-	32	-	-	76	69
C=CCn1c(SCC(=O)OC)nc2sc3c(c2c1=O)CCN(C)C3	-	.	.	.	-	.
CCOc1nc(C#N)nc(N2CCCCC2)n1	59	-	-	37	-	-
Cc1cc(NC(=O)CN2CCN(c3ccccc3F)CC2)nc2c1c(=O)oc1ccccc12	-	-	-	-	-	-
O=C(NCc1cccs1)c1cc(-c2cccs2)on1	-	34	-	-	-	-
O=C(Nc1ccccc1C(F)(F)F)N1CCCCCC1	-	-	-	-	-	-
CNc1nn(-c2cccc(Cl)c2)nc1N	-	-	-	-	-	-
O=C(OCC(=O)N1CCOCC1)c1ccc[nH]c1=O	-	-	-	-	-	-
COC(=O)c1ccc2c(c1)NC(=O)C(N1CCCC1)S2 (stereo not given)	63	-	-	-	-	-
N#Cc1nc(N2CCOCC2)nc(N2CCOCC2)n1	67	-	-	32	-	-
CCn1c(C)nc2cc(C(=O)OCCC(F)(F)F)ccc21	-	-	-	-	-	-
O=C(NCCc1ccccc1)c1noc2c1CCc1ccccc1-2	-	101	26	-	-	-
C=CC(=C)CC(NC)c1ccccc1 (stereo not given)	53	-	-	-	-	-
Cc1ccc(C(C)C)c(OCc2nc(-c3nonc3N)no2)c1	.	-	-	-	22	-
CCOC(=O)c1sc(=S)n(-c2cc(F)ccc2F)c1N	104	-	-	-	-	-
C=CCn1c(COc2cccc3ccc(C)nc23)nnc1SCC(N)=O	-	-	-	-	-	-
CN(C(=O)c1ccc(NC(=O)c2cnccn2)cc1)C1CCCCC1	-	-	-	-	-	-
COc1ccc(C(=O)n2nc(C)cc2C)cc1Br	-	-	-	-	-	-
COc1ccc(-c2nnc(NC(=O)c3ccc(S(=O)(=O)N4COCC4(C)C)cc3)o2)cc1	-	-	-	-	-	-
COc1ccc(C(=O)n2nnc3ccccc32)cc1Br	-	-	67	-	-	-
O=C(c1csc2ccccc12)n1cccn1	-	52	50	-	-	-
Cc1cc(C)c2nc(Nc3nc(C)cc(=O)[nH]3)nc(C)c2c1	.	-	-	-	-	-
SMILES	CatL block	Cathepsin G inh	C1s inh	CatS inh	CatB block	CatB mix inh
NC(=O)C1(N2CCCCC2)CCN(C(=O)Nc2ccccc2C(F)(F)F)CC1	-	-	25	-	-	-
CCC(C)C(NCc1cccc(C)c1)C(=O)O (stereo not given)	-	-	-	-	-	-
O=C(c1csc2ccccc12)N1CCCCCC1	-	-	-	-	-	-
CCn1c(=O)cc(SCC(=O)NCc2ccccn2)c2ccccc21	-	-	-	-	-	-
Cc1cccc(NC(=O)CCn2nc(C)cc2C)c1	59	-	-	-	-	-
Cc1noc(C)c1COC(=O)c1ccccc1NC(=O)Cc1ccccc1	-	-	35	-	-	-
Cc1ccc(-c2cc(C(=O)NCc3ccccn3)no2)cc1	-	-	65	-	-	-
Nc1cc(OC(=O)c2cccs2)nn1S(=O)(=O)c1ccc(F)cc1	-	-	-	-	56	55
C=CCNc1nc2c(c(=O)n(C)c(=O)n2C)n1CC(=C)C	-	-	-	-	-	-
CCCNC(=O)c1noc2c1CCc1ccccc1-2	.	61	-	-	-	-
Cc1ccc(NC(=O)COC(=O)C2CC2C)c(S(=O)(=O)N2CCCCC2)c1 (stereo not given)	-	-	-	-	-	-
CC1(C)CC(=O)C2=C(C1)Nc1ccccc1N=C2	-	-	-	-	-	-
